FBW7 act = human FBW7 E3 ligase activation, primary screen | Q969H0 | AlphaScreen FBW7–phospho-cyclin E peptide binding, activator screen | normalized activity (activation), % at 26.1 µM | 0.13% of 650,000 active; in the data active means normalized activity above about 1.9%;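 further: purified mutant Fbw7 with reduced substrate affinity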
Target sequence (Q969H0 whole entry, looked up): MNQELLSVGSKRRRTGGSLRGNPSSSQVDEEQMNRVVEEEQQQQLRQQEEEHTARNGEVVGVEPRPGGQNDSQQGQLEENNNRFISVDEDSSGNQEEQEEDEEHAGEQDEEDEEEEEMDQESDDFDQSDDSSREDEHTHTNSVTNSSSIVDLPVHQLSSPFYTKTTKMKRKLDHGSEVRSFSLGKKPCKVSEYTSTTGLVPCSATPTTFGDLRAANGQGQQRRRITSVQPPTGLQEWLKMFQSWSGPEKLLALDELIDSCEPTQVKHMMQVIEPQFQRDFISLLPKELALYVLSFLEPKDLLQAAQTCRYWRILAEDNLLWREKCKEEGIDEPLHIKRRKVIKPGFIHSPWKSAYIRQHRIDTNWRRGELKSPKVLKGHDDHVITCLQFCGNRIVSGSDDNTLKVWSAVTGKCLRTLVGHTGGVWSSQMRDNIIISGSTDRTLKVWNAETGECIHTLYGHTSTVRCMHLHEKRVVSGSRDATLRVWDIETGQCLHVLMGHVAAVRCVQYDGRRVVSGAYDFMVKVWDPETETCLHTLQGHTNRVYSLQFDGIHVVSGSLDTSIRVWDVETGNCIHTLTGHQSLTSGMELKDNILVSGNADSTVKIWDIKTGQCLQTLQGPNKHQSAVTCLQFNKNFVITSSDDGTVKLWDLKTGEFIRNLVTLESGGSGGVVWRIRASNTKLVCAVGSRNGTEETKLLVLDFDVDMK
MITF primary = inhibitors of human MITF | O75030 | AlphaScreen MITF homodimerization, bead proximity signal | inhibition, % at 2.6 µM | 0.91% of 650,000 active; in the data active means inhibition above about 50%;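 further: 0% = vehicle wells with protein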
TEAD-YAP block = TEAD-YAP interaction inhibition; inhibition, % at 9.12 µM; 1.4% of 640,000 active; HEK-TIYL cells, TEAD-Gal4/YAP UAS-luciferase luminescence; in the data active means inhibition above about 32%;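 further: 0% = median of test compound wells and 100% = reference inhibitor wells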
GPR151 ag = human GPR151 activation; PathHunter beta-arrestin GPR151 cells, luminescence; 1% of 650,000 active; AID 1508602; Q8TDV0; activation, % at 11.2 µM; in the data active means activation above about 4.9%;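 further: 0% = median of compound wells and 100% = cells with positive control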
GPR151 confirm = human GPR151 activation, confirmation screen. activation, % at 11.2 µM. GPR151 PathHunter beta-arrestin cells, luminescence, 90 min; % of EA-reagent control over plate median. 6,700 tested, under 10 active. AID 1508609. shares compounds with GPR151 ag;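 active means mean percent activation across replicates above the confirmation screen cutoff of 4.91%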
GPR119 ag = counter-screen for GPR151 activators: effect on human GPR119. 0.3% of 6,700 active. GPR119 PathHunter beta-arrestin cells, luminescence, 90 min; 0 = compound-well median, 100 = enzyme-acceptor control. activation, % at 11.2 µM. shares compounds with GPR151 ag;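 active means mean percent activation in the counterscreen above 29.09%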;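 further: counterscreen on off-target GPR119 to flag nonselective hits from the GPR151 activator screen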
* = called active by the depositor. Hits are enriched below; roughly 3.4% of the tested compounds scored in any of these assays.

`COCCCn1c(=O)[nH]c2ncc(-c3cccc(F)c3)nc21` gave FBW7 act 0, MITF primary 14, TEAD-YAP block -3 and GPR151 ag 0.
For CC(=O)Oc1ccc(C(=O)O/N=C(\N)c2ccccc2)cc1 the results were FBW7 act 0, MITF primary 12, TEAD-YAP block -10 and GPR151 ag -8.
For CCOC(=O)C1=C(N)n2c(s/c(=C\c3ccc(O)cc3)c2=O)=C(C#N)C1c1ccc(O)cc1 (stereo not given) the results were FBW7 act 0, MITF primary 7, TEAD-YAP block 5 and GPR151 ag 1.
`O=C1NC(=O)N(CCC2=CCCCC2)C1=O` gave FBW7 act 0, MITF primary -7, TEAD-YAP block -1, GPR151 ag 10*, GPR151 confirm 0 and GPR119 ag -4.
Screening C=CCn1c(C(=O)OCC)cc2oc(C)cc21 returned FBW7 act 0, MITF primary -7, TEAD-YAP block 4, GPR151 ag 5.7*, GPR151 confirm 0 and GPR119 ag 6.
O=C(NN=C1CCCCC1)C(O)(c1ccccc1)c1ccccc1 was read as FBW7 act 0, MITF primary -1, TEAD-YAP block 6, GPR151 ag 9.9*, GPR151 confirm 3 and GPR119 ag 14.
For CCOC(=O)C1CCN(C(=O)C(C)(C)Oc2ccc(Cl)cc2)CC1 the results were FBW7 act 0, MITF primary -1, TEAD-YAP block -2, GPR151 ag 5.7*, GPR151 confirm 0 and GPR119 ag 7.
`O=[N+]([O-])c1ccc(S(=O)(=O)N2CCN(S(=O)(=O)N3CCOCC3)CC2)cc1` gave FBW7 act 0, MITF primary -3, TEAD-YAP block 12 and GPR151 ag 3.
O=C(Nc1ccc(-c2ccc3nnc(-c4ccncc4)n3n2)cc1)c1ccc(Cl)cc1 was read as FBW7 act 0, MITF primary 8, TEAD-YAP block 8 and GPR151 ag 2.
`O=C(COc1ccc(Cl)cc1)Nc1ccc(-c2cn3cccnc3n2)cc1` gave FBW7 act 23*, MITF primary -6, TEAD-YAP block -5, GPR151 ag 8.6*, GPR151 confirm 3 and GPR119 ag 11.
COc1cccc(/C=N/NC(=O)c2cccs2)c1 was read as FBW7 act 0, MITF primary 18, TEAD-YAP block -73 and GPR151 ag -2.
For COc1ccc(Cl)cc1-n1nnc(C(N)=O)c1C the results were FBW7 act 0, MITF primary 2, TEAD-YAP block 1 and GPR151 ag 0.
For COc1ccc(CNC(=O)CCCn2cccc2)cc1 the results were FBW7 act 0, MITF primary 8, TEAD-YAP block -15, GPR151 ag 8.2*, GPR151 confirm 2 and GPR119 ag 6.
CCOC(=O)CCN1C(=O)[C@H]2[C@H]3[C@H](O)[C@H](O)C/C(=N\NC(=O)OCc4ccccc4)[C@@H]3CC[C@H]2C1=O was read as FBW7 act 0, MITF primary 11 and GPR151 ag 1.
Screening Cc1cc2c(c(-c3ccc(C(N)=O)cn3)c1)OC(CNC(=O)C13CC4CC(CC(C4)C1)C3)C2 (stereo not given) returned FBW7 act 0, MITF primary -9, TEAD-YAP block 0, GPR151 ag 7.1*, GPR151 confirm 0 and GPR119 ag -3.
COCCNC(=O)C1C2C=CC3(CN(Cc4ccc(C)cc4)C(=O)C13)O2 (stereo not given) was read as FBW7 act 0, MITF primary -3, TEAD-YAP block -1, GPR151 ag 14*, GPR151 confirm 1 and GPR119 ag 11.
Screening COc1cccc(NC(=O)CSc2cn(CC(=O)N3CCC(C)CC3)c3ccccc23)c1 returned FBW7 act 0, MITF primary 15, TEAD-YAP block -1, GPR151 ag 5.1*, GPR151 confirm 1 and GPR119 ag 3.
For Cc1nc(C)n(-c2ccc(Nc3nccc(-c4ccc5ccccc5c4)n3)cc2)n1 the results were FBW7 act 1, MITF primary 17, TEAD-YAP block 27 and GPR151 ag 0.
`CC(NC(=O)Cc1ccc(F)cc1)c1ccccc1` (stereo not given) gave FBW7 act 0, MITF primary -7, TEAD-YAP block -4 and GPR151 ag 3.
`O=C(Nc1cc(C(F)(F)F)cc(C(F)(F)F)c1)C1CC1` gave FBW7 act 0, MITF primary 12, TEAD-YAP block 4, GPR151 ag 10*, GPR151 confirm -1 and GPR119 ag -22.
Screening Cc1ccccc1NC(=O)NC1(C(F)(F)F)Oc2ccc(Cl)cc2O1 (stereo not given) returned FBW7 act 0, MITF primary 29, TEAD-YAP block 4 and GPR151 ag 0.
Cc1ccc(Oc2cccc(NC(=O)c3cccc4ccccc34)c2)nn1 was read as FBW7 act 0, MITF primary 9, TEAD-YAP block 4, GPR151 ag 5.6*, GPR151 confirm 0 and GPR119 ag -10.
`O=C(CCc1ccccc1)N/N=C/c1ccccc1O` gave FBW7 act 0, MITF primary -7, TEAD-YAP block -3, GPR151 ag 5.9*, GPR151 confirm -1 and GPR119 ag -7.
For CCCCOc1ccccc1C1NC(=O)NC(C)=C1C(=O)OCCC (stereo not given) the results were FBW7 act 0, MITF primary -7, TEAD-YAP block -16 and GPR151 ag 0.
For Cc1oc2cc(O)ccc2c(=O)c1-c1ccc2c(c1)OCCO2 the results were FBW7 act 0, MITF primary 10, TEAD-YAP block -13 and GPR151 ag -1.
Screening O=C(NC1CC1)c1cnc(Nc2ccc(C(F)(F)F)cc2)s1 returned FBW7 act 0, MITF primary 5, TEAD-YAP block 1, GPR151 ag 4.9*, GPR151 confirm 1 and GPR119 ag -1.
For CCc1ccc(N(CC(=O)NC)S(C)(=O)=O)cc1 the results were FBW7 act 0, MITF primary -12, TEAD-YAP block -3, GPR151 ag 5.3*, GPR151 confirm 0 and GPR119 ag -10.
Screening C=C(C)c1cccc(C(C)(C)NC(=O)Nc2ccc(C(C)=O)cc2)c1 returned FBW7 act 0, MITF primary 6, TEAD-YAP block -1 and GPR151 ag 0.
Screening Cc1cc(=O)oc2ccc(OC(=O)c3cccs3)cc12 returned FBW7 act 0, MITF primary 7, TEAD-YAP block 0 and GPR151 ag 2.
Cc1ccc2c(c1)c1nnc(SCC(=O)N3CCCC3)nc1n2C was read as FBW7 act 0, MITF primary -6, TEAD-YAP block -4 and GPR151 ag 1.

Source: PubChem BioAssay
